Our source for the Potency and outcome values is PubChem BioAssay (Tox21).

A short description of assay [1]: qHTS assay for small molecules that induce genotoxicity in human embryonic kidney cells expressing luciferase-tagged ATAD5 (AID 651632). Also: nearly all actives have a fitted effect of over 15% in size. The procedure, abridged: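 HEK293T cells carrying luciferase-tagged ATAD5 were given compound or DMSO vehicle and incubated 16 hr at 37C, 5% CO2. Luciferase activity was read after 30 min at room temperature with Amplite; a rise signals genotoxic stress.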

A short description of assay [2]: qHTS assay for small molecule agonists of the p53 signaling pathway - cell viability (AID 651633; calls by dose curve; also: nearly all actives have a fitted effect of over 30% in size; also: potency is read from the fitted curve at half-maximal effect). The procedure, abridged: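 p53RE-bla cells were treated with compound for 16 hours at 37 C. Cytotoxicity was then measured as CellTiter-Glo luminescence after 30 min at room temperature.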
Assay [3] is described as follows: qHTS assay for small molecules that induce genotoxicity in human embryonic kidney cells expressing luciferase-tagged ATAD5 - cell viability (AID 651634; calls by dose curve; also: nearly all actives have a fitted effect of over 25% in size; also: potency is read from the fitted curve at half-maximal effect). Put shortly: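 HEK293T cells carrying luciferase-tagged ATAD5, 2,000 cells/well, exposed to compound for 15.5 hr at 37C. Viability read as live-cell protease activity by CellTiter-Fluor fluorescence after 30 min at 37C.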

A short description of assay [4]: qHTS assay for small molecule disruptors of the mitochondrial membrane potential - cell viability (AID 720634; calls by dose curve;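 also: human HepG2 liver cancer cells; nearly all actives have a fitted effect of over 20% in size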). Put shortly:
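HepG2 cells, 2,000 per well, attached overnight, then treated 1 hr at 37 C, 5% CO2. Viability read as ATP by CellTiter-Glo luminescence after 30 min at room temperature. Read in the same wells as the m-MPI membrane-potential dye assay.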

The nature of assay [5]: qHTS assay for small molecule disruptors of the mitochondrial membrane potential (AID 720635). Also: potency is read from the fitted curve at half-maximal effect. The procedure, abridged: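 HepG2 cells exposed to compound 1 hr at 37C, then Mito-MPS dye 30 min. Ratio read of aggregate (540/590 nm) versus monomer (490/535 nm) fluorescence.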
The nature of assay [6]: qHTS assay to test for compound auto fluorescence at 590 nm (red) in HepG2 cells (AID 720674). Put shortly:
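Fluorescence at 590 nm emission following 540 nm excitation was recorded from HepG2 wells one hour after compound transfer, with DMSO-only wells as vehicle and Rose Bengal sodium equivalency as the scale.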

Assay [7] can be described thus: qHTS assay to test for compound auto fluorescence at 535 nm (green) in HepG2 cells (AID 720675).
The nature of assay [8]: qHTS assay to test for compound auto fluorescence at 460 nm (blue) in HEK293 cells (AID 720678). Put shortly: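 Measured: blue fluorescence (Ex 405/Em 460 nm) of compound-treated HEK293 cells, incubated overnight at 37C with 5% CO2 and scaled to triamterene equivalents.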
Assay [9] can be described thus: qHTS assay to test for compound auto fluorescence at 590 nm (red) in HEK293 cells (AID 720679). Put shortly: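 Using HEK293 cells at 2,000 per well, the screen added 23 nL of each compound after cell attachment and incubated overnight (37C, 5% CO2). The plate reader then captured red-label fluorescence, Ex/Em 540/590nm.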
Assay [10] in a line: qHTS assay to test for compound auto fluorescence at 535 nm (green) in HEK293 cells (AID 720680).
Assay [11] is described as follows: qHTS assay to test for compound auto fluorescence at 460 nm (blue) in HEK293 cell free culture (AID 720681). The procedure, abridged: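 Compounds were added to cell-free DMEM with 10% FBS and fluorescence read directly. The blue channel used 405 nm excitation and 460 nm emission, with triamterene as the reference fluorophore.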
A short description of assay [12]: qHTS assay to test for compound auto fluorescence at 535 nm (green) in HEK293 cell free culture (AID 720682). The procedure, abridged: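 Green-channel intensity (Ex/Em 485/535 nm) was recorded from compound-treated wells containing only DMEM with 10% FBS. Fluorescein provided the equivalency standard.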
Assay [13] can be described thus: qHTS assay to test for compound auto fluorescence at 590 nm (red) in HEK293 cell free culture (AID 720683). The procedure, abridged: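 Cell-free wells of DMEM with 10% FBS received compound, and intrinsic fluorescence was read at excitation/emission 540/590 nm. Values expressed as equivalence to Rose Bengal sodium.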
The nature of assay [14]: qHTS assay to test for compound auto fluorescence at 590 nm (red) in HepG2 cell free culture (AID 720684). The procedure, abridged: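 Compounds are added to culture medium (MEM, 10% FBS) lacking cells, then fluorescence is read at excitation 540 nm, emission 590 nm, with Rose Bengal sodium as the equivalency standard.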
A short description of assay [15]: qHTS assay to test for compound auto fluorescence at 460 nm (blue) in HepG2 cell free culture (AID 720685). Put shortly:
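Compound (23 nL) or DMSO pinned into cell-free MEM with 10% FBS; blue fluorescence read at 405/460 nm excitation/emission, expressed as auto-fluorescence equivalency to triamterene.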

Assay [16] is described as follows: qHTS assay to test for compound auto fluorescence at 535 nm (green) in HepG2 cell free culture (AID 720686).
Assay [17] is described as follows: qHTS assay to test for compound auto fluorescence at 460 nm (blue) in HepG2 cells (AID 720687). The procedure, abridged: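 HepG2 cells in MEM with 10% FBS, attached overnight at 37 C, were exposed to compound or DMSO for 1 hr at 37 C, 5% CO2. Blue fluorescence was read at 405/460 nm, with triamterene as reference fluorophore.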
The target in assay [18] is Glucocorticoid receptor (Homo sapiens) (UniProt P04150). The assay is described as follows: qHTS assay to identify small molecule agonists of the glucocorticoid receptor (GR) signaling pathway (AID 720691; active = well fitted activation curve with a large enough effect in the signal ratio in the repeat runs, not every such curve was filed as active; the % refers to the signal ratio). The conditions noted are these: GR-bla HeLa, beta-lactamase reporter ratio, 18 h; activation: at 62.4 µM (top of the series) unless noted. Put shortly: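 GR-bla HeLa cells carrying a GRE-driven beta-lactamase reporter, exposed to compounds for 18 h at 37 C. Reporter activation read as fluorescence after 2 h with LiveBLAzer B/G FRET substrate at room temperature.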

For assay [19] the target is unchanged. The assay is described as follows: qHTS assay to identify small molecule antagonists of the glucocorticoid receptor (GR) signaling pathway (AID 720692; active = well fitted inhibition curve with a large enough effect in the signal ratio in the repeat runs, not every such curve was filed as active; the % refers to the signal ratio). Put shortly: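 GR-bla HeLa cells carrying a GRE-driven beta-lactamase reporter received compound after 4 h plating, then dexamethasone (5 nM final). After 18 h at 37C, the FRET substrate was loaded for 2 h at room temperature and fluorescence read.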

Assay [20] in a line: qHTS assay for small molecule agonists of the p53 signaling pathway (AID 651631; calls by dose curve; also: nearly all actives have a fitted effect of over 15% in size). The procedure, abridged: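 We treat p53RE-bla HCT-116 cells with compounds for 16 h at 37 °C, add LiveBLAzer B/G FRET substrate for 2 h at room temperature, and measure fluorescence intensity.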

SMILES strings stand for the structures. Where “and” joins values, the source holds several entries; their conditions need not be identical. Identical values can stand only once. Unmarked numbers belong to inactive results. Inconclusive results are not listed. Calls of active or inactive are those of the source. Unless noted, calls follow the shape of the dose curve; as a rule, active = well fitted curve in the direction sought with a large enough effect in the repeat runs; inconclusive = weak or mixed curves; inactive = no such curve, though single readings can be large; an effect the other way counts as inactive or inconclusive.

Glucocorticoid receptor (Homo sapiens), sequence (P04150 whole entry, looked up): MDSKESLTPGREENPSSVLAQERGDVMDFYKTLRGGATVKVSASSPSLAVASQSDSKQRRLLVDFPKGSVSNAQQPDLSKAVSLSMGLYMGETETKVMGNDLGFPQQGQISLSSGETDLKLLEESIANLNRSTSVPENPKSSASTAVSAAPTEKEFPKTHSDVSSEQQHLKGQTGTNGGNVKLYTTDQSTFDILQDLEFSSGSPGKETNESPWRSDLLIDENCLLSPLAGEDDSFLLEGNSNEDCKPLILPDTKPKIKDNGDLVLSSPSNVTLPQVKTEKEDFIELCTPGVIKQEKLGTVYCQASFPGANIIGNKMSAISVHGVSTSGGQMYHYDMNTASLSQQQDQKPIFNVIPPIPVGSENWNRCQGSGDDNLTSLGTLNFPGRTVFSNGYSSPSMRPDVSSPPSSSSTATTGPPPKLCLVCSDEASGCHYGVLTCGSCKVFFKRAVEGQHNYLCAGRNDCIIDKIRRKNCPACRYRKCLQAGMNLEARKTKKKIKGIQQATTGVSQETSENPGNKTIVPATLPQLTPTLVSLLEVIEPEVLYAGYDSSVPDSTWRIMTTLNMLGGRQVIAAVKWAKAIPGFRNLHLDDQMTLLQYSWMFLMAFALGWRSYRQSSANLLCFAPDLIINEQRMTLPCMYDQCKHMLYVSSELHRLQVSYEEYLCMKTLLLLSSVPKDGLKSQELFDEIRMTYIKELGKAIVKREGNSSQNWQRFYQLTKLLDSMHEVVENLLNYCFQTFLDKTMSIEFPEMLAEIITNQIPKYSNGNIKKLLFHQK

Consider `CC[N+](C)(CC)CCOC(=O)C(O)(c1ccccc1)C1CCCCC1` (stereo unspecified), for which the Potency result in [1], in assay [2], in [3], in [4], in [5] and in assay [6] was “inactive” in each case. In addition, the Potency result in assay [7], in [9], in assay [13], in [14], in [16] and in assay [18] was “inactive” each time. Besides, in [19], the Potency result is “inactive”. Besides, the call in assay [8], in assay [10], in [11], in assay [12], in assay [15] and in assay [17] was inactive.

Consider `CCCCCCCC#N`, for which the Potency entry in assay [1], in assay [2], in assay [3], in assay [4], in [5] and in assay [6] was “inactive” throughout. Further, the Potency result in [7], in [9], in assay [14], in assay [16] and in assay [18] was “inactive” in each case. Also, the compound was called inactive in assay [8], in assay [10], in assay [11], in assay [12], in assay [15] and in [17].

For the compound `CCOc1ccc(O)cc1`, the Potency result in assay [20], in assay [2], in assay [3], in [4], in assay [5] and in assay [6] was “inactive” each time. Also, the Potency result in assay [7], in [9], in [13], in [14] and in assay [18] was “inactive” in each case. Besides, the outcome in assay [8], in assay [10], in assay [11], in assay [12], in assay [15] and in [17] was inactive.

Consider `Cc1cc(N)c2cc(NC(=O)Nc3ccc4nc(C)cc(N)c4c3)ccc2n1`, for which the Potency entry in assay [20], in assay [3], in assay [4], in assay [7], in assay [9] and in [13] was “inactive” in each case. Moreover, the Potency result in assay [14] and in assay [16] was “inactive” throughout. In addition, the Potency in assay [5] was 22.1 µM (active). Further, the call in [8], in [10], in assay [11], in [12] and in assay [17] was inactive.

For `Cn1c(=O)cc(Oc2ccc(F)cc2F)c2cnc(NCC(C)(C)O)nc21`, the Potency entry in assay [20], in assay [1], in [3], in assay [6], in [7] and in assay [9] was “inactive” each time. Moreover, the Potency entry in assay [13], in assay [14], in [18] and in [19] was “inactive” throughout. Further, the compound was called inactive in [8], in [10], in assay [11], in assay [12] and in [17].

As to `O=C1C(O)=C(O)C(=O)C(O)=C1O`, the Potency result in assay [1], in [2], in [3], in assay [4], in assay [5] and in [6] was “inactive” each time. Also, the Potency result in assay [7], in assay [9], in assay [13], in assay [14], in [16] and in [18] was “inactive” in each case. In addition, the call in assay [8], in assay [10], in assay [11], in assay [12], in assay [15] and in assay [17] was inactive.

On to `CCCCCCCCCc1ccc(OCCOCCO)cc1`, for which the Potency entry in assay [1], in assay [4], in [6], in assay [7], in assay [9] and in assay [13] was “inactive” throughout. Further, the Potency entry in assay [14] and in assay [18] was “inactive” throughout. For the same compound, the Potency in assay [2] is 29.8 µM (active); in [3], 18.8 µM (active); in assay [5], 10.6 µM (active) and 1.44 µM (active). In addition, the outcome in assay [8], in assay [10], in assay [11], in assay [12] and in assay [17] was inactive.
